Source: PubChem BioAssay
Rows were chosen to be rich in hits. Some 6.8% of all compounds tested hit in one or more screens of this group.
Spn MK inh: S. pneumoniae MK inhibitors, primary screen, biochemical, PK/LDH-coupled NADH absorbance; purified MK, PK/LDH-coupled NADH absorbance 340 nm; inhibition, % at 10 µM; actives 0.48% (n = 65,000); AID 555, 2006;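 active means ranked among the strongest by inhibition in the single 10 µM screen, a fixed top-ranked set picked for dose follow-up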
Spn PMK inh: S. pneumoniae PMK inhibitors, primary screen, biochemical, mevalonate pathway, pilot trial included | purified PMK, PK/LDH-coupled NADH absorbance 340 nm | inhibition, % at 10 µM | actives 0.49% (n = 65,000) | AID 539, 2006;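 active means top-ranked compounds by inhibition in the single 10 µM screen, taking a fixed number of the strongest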;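 further: 0% = full reaction with DMSO carrier and 100% = background rate without enzyme reaction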
Fluor 339 460: intrinsic fluorescence of library compounds, ex339/em460 – biochemical, MLSMR library, data from DPM-DC assay, artefact control, profiling panel; AID 709, 2007; fluorescence fold increase at 10 µM; compound autofluorescence, ex339/em460 nm, NADH buffer; active compounds read high; 1 = no-compound wells, NADH background; actives 5.5% (n = 65,000);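 active means at 10 µM, mean starting fluorescence two-fold or more over control wells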;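 further: signal is the first read of a kinetic run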
NADH enzymes: inhibitors of PK/LDH coupling enzymes, profiling panel, artefact control, biochemical, MLSMR library | IC50, µM (top dose mostly 10 µM), without a hit: at the top dose inhibition | coupled PK/LDH NADH assays, four targets | actives 0.02% (n = 65,000);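 active means single-dose screening hits from any of four coupled enzyme assays that gave an IC50 when retested across doses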;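 further: the DPM-DC format reads NADH fluorescence rather than 340 nm absorbance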
A340 absorber: compound light absorbance at 340 nm, profiling panel, artefact control, biochemical, MLSMR library, data from PS, PMK, MK assays. AID 708, 2007. compound absorbance at 340 nm, fold over control. 65,000 tested, under 10 active. fold change at 10 µM;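 active means at 10 µM dose, initial 340 nm absorbance at least 2 fold that of control wells; inactive means change under 2 fold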;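 further: initial absorbance extrapolated from kinetic A340 decline of NADH oxidation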
Spn DPM-DC inh: S. pneumoniae DPM-DC inhibitors, primary screen, biochemical, PK/LDH-coupled NADH fluorescence; diphosphomevalonate decarboxylase (Streptococcus pneumoniae D39); purified DPM-DC; calls only at 10 µM; actives 0.49% (n = 65,000); AID 556, 2006;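 active means the 320 compounds with the highest percent inhibition in the single-dose primary screen, excluding strongly autofluorescent ones, cut at about 32% in these data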;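 further: kinetic rate of NADH fluorescence loss reporting ADP formed by the decarboxylase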
* marks the source's active call; other numbers are inactive results; i = inactive; . = not tested or not shown; + = active, no number; [ ] = remark or other dose.

SMILES	Spn MK inh	Spn PMK inh	Fluor 339 460	NADH enzymes	A340 absorber	Spn DPM-DC inh
Cc1cc(N(C)C)c(C#N)c(N2CCOCC2)n1	11.0	3.0	1.13	5.0%	1.02	i
CCOC(=O)c1nn(-c2ccc3c(c2)OCO3)cc1O	0.0	15.0	2.11*	8.0%	1.07	.
COc1ccc(-c2cc(C(F)(F)F)nc(SCC(=O)N3CCOCC3)n2)cc1OC	8.0	8.0	2.35*	14.0%	1.19	i
COc1ccc(OC)c(-c2nc(C(N)=O)c3[nH]c(=O)n(-c4ccc(F)cc4)c3n2)c1	0.0	6.0	1.15	2.0%	1.11	i
Cc1ccc2cc(CN(CCN3CCOCC3)C(=O)NCc3ccccc3)c(=O)[nH]c2c1C	8.0	7.0	2.06*	6.0%	1.05	i
COc1cc2c(C#N)c(N3CCN(c4ccccc4OC)CC3)nc(N)c2c(N)n1	12.0	0.0	2.38*	3.0%	1.01	+[fluoresces]
Cc1nn(-c2ccccc2)c2sc(-c3n[nH]c(=S)o3)cc12	2.0	10.0	3.86*	6.0%	1.11	.
Cc1ccc2[nH]c3c(NCCN4CCOCC4)ncnc3c2c1	8.0	6.0	1.61	6.0%	1.03	i
CCOc1ccccc1OCCCCN1CCCC1	50.0*	0.0	1.04	9.0%	1.02	i
COc1cccc(C(C(=O)NCc2ccco2)N(C(=O)Cn2nnc3ccccc32)C2CC2)c1OC (centres undefined)	6.0	14.0	1.03	7.0%	1.01	i
O=C(CCn1cccc1)NCc1ccc(Cl)cc1	0.0	8.0	1.15	3.0%	0.99	i
Cc1cc(N2CCOCC2)c2c(N)c(Br)cc(C)c2n1	3.0	9.0	0.68	16.0%	1.08	+
COc1ccc2[nH]c(=O)c(CN(Cc3ccccc3)Cc3nnnn3CC3CCCO3)cc2c1 (centres undefined)	12.0	10.0	2.32*	13.0%	1.05	i
COc1ccc(-c2cc(C(N)=O)nc(N3CCCCCC3)n2)cc1	7.0	11.0	3.45*	9.0%	1.05	.
Cc1cc(=O)oc2c(C)c(OCC(=O)N(C)C)ccc12	5.0	0.0	3.35*	3.0%	1.1	.
O=C(CSc1nnc(-c2ccccc2)o1)Nc1ccccc1F	5.0	4.0	1.05	3.0%	1.04	i
O=c1oc2cc(OCc3nn[nH]n3)ccc2c2c1CCCC2	0.0	3.0	3.8*	2.0%	1.11	.
CCOC(=O)C1CCCN(C(=O)C2CCCN(S(C)(=O)=O)C2)C1 (centres undefined)	1.0	26.0*	1.06	9.0%	0.99	i
COC(=O)c1ccccc1NC(=O)c1cc(-c2ccc(OC)c(OC)c2)on1	7.0	17.0	1.71	9.0%	0.98	i
CC(Sc1nnc(-c2ccc(Cl)cc2)n1C)C(N)=O (centres undefined)	0.0	17.0	1.08	6.0%	1.01	i
Cn1nc(-c2ccc(Cl)cc2)c2cc(C(=O)NCCCN3CCCC3)sc21	6.0	6.0	2.13*	6.0%	1.12	.
COC(=O)CSc1nc(-c2cccs2)ccc1C#N	9.0	3.0	2.27*	6.0%	1.12	.
CCC(=O)Nc1nnc(Sc2ccc(N(C)C)cc2)s1	2.0	0.0	0.91	17.0%	1.05	+
CCN(CC)CC(=O)Nc1ccc(-c2nc3cc(NC(=O)CN(CC)CC)ccc3o2)cc1	5.0	12.0	2.97*	4.0%	1.06	.
CCOCC(=O)Nc1ccc(-c2cn3cccnc3n2)cc1	0.0	13.0	5.17*	7.0%	1.06	.
SMILES	Spn MK inh	Spn PMK inh	Fluor 339 460	NADH enzymes	A340 absorber	Spn DPM-DC inh
COc1ccc(NC(=O)C2CC(=O)OC2(C)C)cc1 (centres undefined)	1.0	0.0	2.25*	1.0%	1	.
CCC1(CC)C(=O)NC(=O)NC1=NCCc1c[nH]c2ccccc12	0.0	5.0	1.15	2.0%	1.05	i
COc1ccc(NC(=O)c2cnc3sccn3c2=O)cc1	4.0	15.0	0.95	7.0%	1.19	i
Cc1ccc2[nH]c(=O)c3cc(C(=O)N(C)Cc4ccco4)sc3c2c1	0.0	6.0	2.21*	3.0%	1.1	.
CCOC(=O)N1CCN(C(=O)c2ccc3nc4ccsc4c(=O)n3c2)CC1	4.0	5.0	2.24*	2.0%	1.04	.
CC(=O)N=c1cccc(NC(C)=O)n1O	0.0	6.0	1.08	2.0%	1.07	i
COc1ccccc1S(=O)Cc1ccc(C(=O)NCCc2ccc(Cl)cc2)o1 (centres undefined)	7.0	1.0	1.04	3.0%	1.04	i
CC(C)n1c(=NC(=O)c2ccco2)c(C#N)cc2c(=O)n3ccccc3cc21	2.0	9.0	2.93*	2.0%	1.01	.
CCCn1cnc2c(c1=O)c1nc3ccccc3nc1n2CCC1=CCCCC1	11.0	11.0	2.29*	8.0%	1.02	i
CCOC(=O)c1sc(NC(=O)C2CC2)cc1C	4.0	0.0	1.03	3.0%	1.05	i
Cc1ccc(NC(=O)N2CCC(c3nc4c(nnn4Cc4cccc(Cl)c4)c(=O)[nH]3)CC2)cc1	4.0	5.0	1.05	3.0%	1	i
O=C(COC(=O)CCC(=O)c1ccc2c(c1)OCCO2)NCc1ccc2c(c1)OCO2	6.0	14.0	1.09	7.0%	0.98	i
Cc1cc2n(n1)C(c1ccc(N(C)C)cc1)Nc1ccccc1-2 (centres undefined)	0.0	6.0	3.71*	3.0%	1.07	.
Cc1cccc(N2CCN(C(=O)C3CCCN(S(=O)(=O)c4cccc5cccnc45)C3)CC2)c1C (centres undefined)	10.0	20.0	1.08	11.0%	1	i
Cc1cc(N2CCOCC2)nc2ccc(NC(=O)CCC(=O)N3CCCCC3)cc12	2.0	11.0	4.7*	7.0%	1.04	.
COC(=O)C1=C(NC(=O)c2ccc(C)c(C)c2)CCS1	0.0	16.0	2.71*	5.0%	1.02	i
CCOc1ncccc1C(=O)OCC(=O)NCCc1ccc(OC)cc1	0.0	5.0	1.02	2.0%	1.02	i
CCN(CC)S(=O)(=O)c1cccc(-c2nnc(SCC(=O)c3cc(C)n(C)c3C)o2)c1	0.0	12.0	1.05	4.0%	1	i
CC(C)OCCCNc1ncnc2c1[nH]c1ccccc12	11.0	14.0	2.65*	11.0%	1.07	i
N#Cc1nc(-c2cccs2)oc1NCc1ccc(Cl)cc1	12.0	9.0	3*	4.0%	1.01	.
CN1CC(=O)NC1=NC(=O)c1cc(F)c(F)cc1Cl	0.0	23.0	1.06	8.0%	1.01	i
Cc1ccc(C2NC(=O)c3c(sc4c3CCN(C)C4)N2)s1 (centres undefined)	13.0	14.0	2.28*	16.0%	1.03	i
